Here are results for 40 compounds from PubChem BioAssay (NCATS).

Structures are written as SMILES. Records with an inconclusive call do not appear. A number with no mark means an inactive call. Active and inactive are the calls of the source. Calls come from the whole dose curve; as a rule, active = well fitted inhibition curve with a large enough effect; inconclusive = small, poorly fitted or top-dose-only effect; inactive = flat fitted curve, though single readings scatter.
Potency is the fitted concentration of half-maximal effect.

The assay in a line: BET inhibitor-based combinations targeting novel dependencies in MECOM-rearranged (r) AML: AML-191 cell line (AID 2202236; note: nearly all actives have a fitted effect of over 35% in size;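 for viability (% of control): plate controls were vehicle wells for no effect and wells without cells for full effect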). To be noted: AML-191 viability, CellTiter-Glo luminescence, 48 h; series mostly up to 46 µM; viability (% of control): at the top concentration. The source says: Ecotropic viral insertion site 1 (EVI1) is located on chromosome 3q26.2 as part of the MECOM (MDS and EVI1 complex) locus. Under normal hematopoiesis, EVI1 is a regulator of hematopoietic stem cell maintenance and self-renewal and EVI1 levels decrease as the cells differentiate. In approximately 5-10% of de novo acute myeloid leukemia (AML) EVI1 is aberrantly expressed, including Chromosomal inv(3)(q21;q26.2) or t(3;3)(q21;q26.2) alterations (MECOM-r) that account for about 50% of AML with EVI1 overexpression 31. AMLs with high levels of EVI1 have a poor prognosis and an overall survival time averaging between 10-14 months. EVI1 overexpression confers resistance in leukemia cells, highlighting the need to develop new targeted therapies for EVI1 overexpressing AMLs.
Here, we performed an unbiased chemical drug screening by evaluating the single agent activity of a collection of 2,480 oncology-focused, approved and investigational drugs (NCATS Mechanism Interrogation Plates, MIPE v5.0) against a panel of seven AML cell lines. These included four MECOM-r cell-lines (AML-191, AML-194, UCSD-AML1 and HNT-34) and three non-MECOM-r AMLs (MV4-11, OCI-AML3 and SET-2). Exploiting the mechanistic redundancy built in the library, we identified target-level sensitivities in MECOM-r AML cells and relative activity as compared to other AML subtypes.
A collection of 2480 mechanistically annotated dugs (MIPE v5.0) was used to screen four 3q26.2 rearranged AML cell lines and three non-3q26.2 rearranged AML cell lines. This library purposely exploits redundancy by including multiple inhibitors of key onco-targets, while simultaneously encompassing mechanistic diversity, targeting more than 800 distinct mechanisms of action. Briefly, cells were seeded in 5 uL of growth media using a Multidrop Combi dispenser into 1536 well white polystyrene tissue culture treated plates (Corning) at a density of 500cells/well. For each cell-line, for each of the 2480 drugs in MIPE v5.0 library, an 11-point dose curve was generated via a 1536 pin-tool. Plates were incubated for 48 hr at standard incubator conditions, covered by a stainless steel gasketed lid to prevent evaporation. Cell viability was determined by luminescence based, Cell Titer Glo assay (Promega). In detail, 3 uL of Cell Titer Glo were added to each well and plates were incubated at room temperature for 15 min with a stainless-steel lid in place. Luminescence readings were taken using a Viewlux (PerkinElmer) with a 2 s exposure time per plate. Compound dose-response curves were normalized to DMSO and empty well controls on each plate. Quantitative drug activity data from dose-response curves was determined utilizing area Under the Curve (AUC) and Z-transformed AUC (Z-AUC, a mean-centering transformation applied to each individual cell-line screened).
In general terms: ATP-based viability assays read luminescence as a measure of living cells.
Regarding `CC(C)(OCc1nn(Cc2ccccc2)c2ccccc12)C(=O)O`, the “viability (% of control)” value is 102%. For `COc1ccc(Cl)c(Nc2ncnc3cc(OCC4CCN(C)CC4)c(OC)cc23)c1`, the Potency is 23.5 µM (active).

Turning to `CC1(COc2ccc3c(c2)ncn3-c2ccc3cccc(N4CCC(N)CC4)c3n2)COC1`, the Potency is 2.09 µM (active). Take `CN1CCN(CCOc2cc(OC3CCOCC3)c3c(Nc4c(Cl)ccc5c4OCO5)ncnc3c2)CC1`: the Potency was 18.6 µM (active).

Turning to `Nc1ccccc1NC(=O)c1ccc(CNc2nccc(-c3cccnc3)n2)cc1`, the Potency was 1.66 µM (active). With `Cc1n[nH]c(C)c1Cc1sc2c(c1C(=O)N1C[C@H](O)CO1)c(=O)n(C)c(=O)n2CC(C)C`, the “viability (% of control)” value is 109%. As for `CCOC(=O)c1c(C)n(C)c2ccc(O)cc12`, the “viability (% of control)” value was 99.9%. Take `O=C(Nc1cc(C(F)(F)F)cc(C(F)(F)F)c1)c1cc(Cl)ccc1O`: the Potency is 1.18 µM (active). For the compound `O=C(/C=C/c1cccc(S(=O)(=O)Nc2ccccc2)c1)NO`, the Potency was 0.934 µM (active). In the case of `CCOC(=O)C=C[C@H](C[C@@H]1CCNC1=O)NC(=O)[C@@H](CC(=O)[C@@H](NC(=O)c1cc(C)on1)C(C)C)Cc1ccc(F)cc1`, the “viability (% of control)” value is 116%. Turning to `CNC(=O)c1c(F)cccc1Nc1nc(Nc2cc3c(cc2OC)CCN3C(=O)CN(C)C)nc2[nH]ccc12`, the Potency was 8.33 µM (active).

On to `Cc1coc2c1C(=O)C(=O)c1c-2ccc2c1CCCC2(C)C`, for which the “viability (% of control)” value is 87.8%. As for `COc1cc(CCc2cc(NC(=O)c3ccc(N4C[C@@H](C)N[C@@H](C)C4)cc3)n[nH]2)cc(OC)c1`, the Potency was 16.6 µM (active). Take `NC1=N[C@H]2[C@H](CS[C@H]2CCCCC(=O)O)N1`: the “viability (% of control)” value is 74.7% [at 15.6 µM]. Take `CC#C[C@@H](CC(=O)O)c1ccc(OCc2cccc(-c3ccc(C(F)(F)F)cc3)c2)cc1`: the Potency is 20.9 µM (active). On the same count and under the same terms, under `Cc1ccc(-n2nc(C(C)(C)C)cc2NC(=O)Nc2ccc(OCCN3CCOCC3)c3ccccc23)cc1` stands 18.6 µM (active); under `C[C@@H](NCc1cc2ccccc2[nH]1)c1cccc2ccccc12`, 13.2 µM (active). Still for that read-out and setting: under `COc1cc(OC)c(/C=C/S(=O)(=O)Cc2ccc(OC)c(NCC(=O)O)c2)c(OC)c1` stands 0.235 µM (active); under `COc1ccc2c(Oc3ccc(NC(=O)c4c(C)n(CC(C)(C)O)n(-c5ccccc5)c4=O)cc3F)ccnc2c1`, 20.9 µM (active).

In the case of `CS(=O)(=O)c1ccc(C(=O)Nc2ccc(Cl)c(-c3ccccn3)c2)c(Cl)c1`, the “viability (% of control)” value was 101%.

Turning to `Cc1cc(F)c(C(=O)Nc2cccc(-c3nncn3C(C)C)n2)cc1-n1cnc(C2CC2)c1`, the Potency was 18.6 µM (active). For `C[C@@H](CN1CC(=O)NC(=O)C1)N1CC(=O)NC(=O)C1`, the Potency is 13.2 µM (active). On the same count and under the same terms, then `Cn1ncc(Cl)c1-c1cc(C(=O)N[C@H](CN)Cc2cccc(F)c2)sc1Cl`, with 16.6 µM (active). With `CS(=O)(=O)c1cccc(CNc2nc(Nc3ccc4c(c3)CCC(=O)N4)ncc2C(F)(F)F)c1`, the Potency was 9.34 µM (active).

For `CC(=O)O[C@H]1C[C@@H]2CC[C@@H]3[C@H](CC[C@@]4(C)[C@H]3C[C@H]([N+]3(C)CCCCC3)[C@@H]4OC(C)=O)[C@@]2(C)C[C@@H]1N1CCCCC1`, the “viability (% of control)” value is 99.8%. With `Cc1cc2c(cc1C1(c3ccc(C(=O)O)cn3)CC1)C(C)(C)CCC2(C)C`, the “viability (% of control)” value was 97.9%. On the same count and under the same terms, under `Nc1cccc2c1C(=O)N(C1CCC(=O)NC1=O)C2=O` (stereo not given) stands 109%. Still for that read-out and setting: under `C[C@]12CCC3c4ccc(O)cc4CCC3C1CCC2=O` (stereo not given in full) stands 95.7%. Turning to `NS(=O)(=O)c1cccc2c1C(=O)c1cccc(O)c1C2=O`, the Potency was 2.35 µM (active). Regarding `CC1(C)[C@@H](O)CC[C@]2(C)[C@H]3C(=O)C=C4[C@@H]5C[C@@](C)(C(=O)O)CC[C@]5(C)CC[C@@]4(C)[C@]3(C)CC[C@@H]12`, the “viability (% of control)” value was 99.5%. In the case of `COc1cc(C(=O)N2CCC(N3CCN(C)CC3)CC2)ccc1Nc1ncc2c(n1)N(C)c1ccccc1C(=O)N2C`, the Potency was 9.34 µM (active). On the same count and under the same terms, then `Cc1ccc([N+](=O)[O-])cc1S(=O)(=O)N(C)/N=C/c1cnc2ccc(Br)cn12`, with 0.166 µM (active); and `COc1ccc(C[C@@H](C)[C@@H](C)Cc2ccc(OC)c(OC)c2)cc1OC`, with 18.6 µM (active); and `CCN(CC)Cc1ccc2cc(COC(=O)Nc3ccc(C(=O)NO)cc3)ccc2c1`, with 0.742 µM (active). In the case of `CN(C)c1ccc2nc3ccc(=[N+](C)C)cc-3sc2c1`, the Potency is 2.95 µM (active). For the compound `O=[N+]([O-])c1ccc(-c2nc(-c3ccc(F)cc3)c(-c3ccncc3)[nH]2)cc1`, the “viability (% of control)” value is 104%. As to `Cc1ccc(C(=O)Nc2ccc(CN3CCN(C)CC3)c(C(F)(F)F)c2)cc1C#Cc1cnc2cccnn12`, the Potency was 0.934 µM (active). In the case of `COC(=O)Nc1nc2ccc(C(=O)c3ccc(F)cc3)cc2[nH]1`, the Potency was 0.332 µM (active). Turning to `CC#CCn1c(N2CCC[C@@H](N)C2)nc2c1c(=O)n(Cc1nc(C)c3ccccc3n1)c(=O)n2C`, the “viability (% of control)” value is 110%. On the same count and under the same terms, under `Cc1c(F)cc(C(=O)NC2CC2)cc1-c1ccc(C(=O)NCC(C)(C)C)cn1` stands 91.6%.
